For experiment [1], the target named is 6-phosphogluconate dehydrogenase, decarboxylating (Homo sapiens) (UniProt P52209). Kind of experiment: 6PGD enzyme inhibitors, primary screen, biochemical, human, recombinant enzyme, NADPH absorbance (AID 1159550;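 active means at least 20% inhibition of 6-phosphogluconate dehydrogenase activity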). The note with it: recombinant 6PGD, NADPH absorbance 341 nm; at 10 µM; hits give high values.
In experiment [2] the target is Mitogen-activated protein kinase 7 (Homo sapiens) (UniProt Q13164). In words: ERK5 transactivation activators in reporter cells, primary screen, cell-based, HTS (AID 1508626).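 Further: luciferase driven by Gal4-ERK5 fusion binding five Gal4 sites before minimal TATA.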 The note with it: HeLa Gal4-ERK5 transactivation, 18 h, at 5 µM, hits give high values.
Sequence of Mitogen-activated protein kinase 7 (Homo sapiens) (Q13164 whole entry, looked up, the tested form may be a part): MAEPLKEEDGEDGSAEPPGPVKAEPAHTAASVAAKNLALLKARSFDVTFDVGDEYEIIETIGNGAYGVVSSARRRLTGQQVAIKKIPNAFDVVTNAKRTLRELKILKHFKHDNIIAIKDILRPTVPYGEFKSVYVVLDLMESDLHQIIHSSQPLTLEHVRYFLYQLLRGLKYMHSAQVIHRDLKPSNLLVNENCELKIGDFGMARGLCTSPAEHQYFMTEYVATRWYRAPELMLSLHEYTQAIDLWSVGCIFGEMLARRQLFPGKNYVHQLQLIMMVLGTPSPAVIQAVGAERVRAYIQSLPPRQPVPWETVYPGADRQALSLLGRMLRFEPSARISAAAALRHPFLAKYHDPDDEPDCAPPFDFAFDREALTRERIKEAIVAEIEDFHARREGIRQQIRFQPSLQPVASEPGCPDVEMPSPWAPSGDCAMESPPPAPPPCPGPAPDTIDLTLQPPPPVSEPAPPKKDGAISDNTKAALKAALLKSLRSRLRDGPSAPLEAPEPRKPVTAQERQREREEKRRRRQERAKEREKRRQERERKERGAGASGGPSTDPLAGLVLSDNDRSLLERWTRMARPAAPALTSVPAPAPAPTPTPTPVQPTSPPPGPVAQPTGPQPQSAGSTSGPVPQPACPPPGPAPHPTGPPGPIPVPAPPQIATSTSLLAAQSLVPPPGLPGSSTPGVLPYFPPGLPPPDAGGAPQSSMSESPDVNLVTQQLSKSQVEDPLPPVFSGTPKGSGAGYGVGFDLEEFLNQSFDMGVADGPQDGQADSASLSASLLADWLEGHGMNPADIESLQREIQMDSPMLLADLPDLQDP

This is an account of results in PubChem BioAssay.

By inhibition is commonly meant the relative decrease from the control value, in per cent.

Unmarked numbers belong to inactive results. Calls of active or inactive are those of the source.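 How the source made its calls, unless noted: active means luciferase signal above three times the same-plate solvent-only control wells; inactive means the rest.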

Sequence of 6-phosphogluconate dehydrogenase, decarboxylating (Homo sapiens) (P52209 whole entry, looked up, the tested form may be a part): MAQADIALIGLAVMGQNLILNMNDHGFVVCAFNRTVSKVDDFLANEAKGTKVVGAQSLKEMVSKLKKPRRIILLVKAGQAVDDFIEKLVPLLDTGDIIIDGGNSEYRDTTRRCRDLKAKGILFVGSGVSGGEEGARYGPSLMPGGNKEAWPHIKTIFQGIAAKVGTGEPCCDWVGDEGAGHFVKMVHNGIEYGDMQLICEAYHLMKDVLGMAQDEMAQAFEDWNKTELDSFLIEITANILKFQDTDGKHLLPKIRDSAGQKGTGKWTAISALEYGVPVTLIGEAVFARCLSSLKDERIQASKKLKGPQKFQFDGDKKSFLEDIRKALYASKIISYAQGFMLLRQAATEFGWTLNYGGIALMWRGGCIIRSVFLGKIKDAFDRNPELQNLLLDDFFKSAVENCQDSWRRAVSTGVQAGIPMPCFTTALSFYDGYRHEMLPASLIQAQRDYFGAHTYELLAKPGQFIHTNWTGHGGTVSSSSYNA

As for `COC1=C[C@@H](C)[C@@H]2C[C@H]3OC(=O)C[C@H]4C(C)=C(OC)C(=O)[C@H]([C@@]2(C)C1=O)[C@@]34C`, the inhibition in experiment [1] is -9.87%. Besides, the luciferase signal in experiment [2] was 40 AU.
The like results for `CC(=O)O[C@H]1CC[C@@]2(C)C(=CC=C3[C@@H]4CC[C@H]([C@H](C)/C=C/[C@H](C)C(C)C)[C@@]4(C)CC[C@@H]32)C1` were, in that order, 14.6% and 72 AU.
For `C[C@@H]1CC[C@H]2C(C)(C)[C@H]3C[C@@]12CC[C@@]3(C)O`, in that order: 1.71% and 28 AU.
For `COC(=O)C[C@H]1C(C)(C)C2(O)OC34CC2C(=O)[C@]1(C)C3CC[C@]1(C)C4=CC(=O)O[C@H]1c1ccoc1` (some centres not stated), in that order: 4.12% and 20 AU.
Take `COC(=O)C(O)c1ccccc1` (configuration not stated): the inhibition in experiment [1] is 1.31%. For the same molecule, the luciferase signal in experiment [2] was 28 AU.
In the case of `CC1/C(=N/O)C[C@@H]2C[C@H]1C2(C)C` (some centres not stated), the inhibition in experiment [1] was -7.59%. Further, the luciferase signal in experiment [2] was 52 AU.
For `CC(=O)CC(=O)CCC(=O)O`, in that order: 9.16% and 80 AU.
For the molecule `CC(=O)OC1C[C@@]2(C)[C@H](c3ccoc3)OC(=O)[C@H]3O[C@]32[C@@]2(C)C1[C@]1(C)C(C[C@H]2OC(C)=O)C(C)(C)[C@H](OC(C)=O)C[C@@H]1OC(C)=O` (some centres not stated), the inhibition in experiment [1] is -3.59%. In addition, in experiment [2], the luciferase signal was 24 AU.
The like results for `Cc1cc(O)c2c(c1O)C(=O)c1c(O)cc(C)c(O)c1C2=O` were, in that order, 2.78% and 48 AU.
For `CC(=O)OC1CCC2(O)CC1(C)CCC1C2CC1(C)C` (configuration not stated), in that order: 15.6% and 36 AU.
`CC(C)CCC[C@@H](C)[C@H]1CC[C@H]2C3=CC[C@H]4C[C@@H](O)CC[C@]4(C)[C@H]3CC[C@]12C`: in experiment [1], the inhibition was 4.86%. Moreover, in experiment [2], the luciferase signal is 56 AU.
As for `O=c1cccc2cc(O)c(O)c(O)c2c1O`, in experiment [1], the inhibition was 16.8%. Also, in experiment [2], the luciferase signal is 60 AU.
For the molecule `CC1(C)CC[C@]2(C(=O)O)CC[C@]3(C)C(=CC[C@@H]4[C@@]5(C)CC[C@H](O)[C@@](C)(CO)[C@@H]5CC[C@]43C)[C@@H]2C1`, the inhibition in experiment [1] was -1.09%. Besides, the luciferase signal in experiment [2] is 76 AU.
The like results for `COc1ccc(-c2cc(=O)c3cc(OC)ccc3o2)cc1` were, in that order, -2.36% and 40 AU.
Regarding `COC(=O)c1c(C)cc(OC)cc1O`, the inhibition in experiment [1] was -8.1%. Moreover, the luciferase signal in experiment [2] is 32 AU.
For `CCC(=O)OC1[C@@H]2CC3=C4CC(=O)O[C@@H](c5ccoc5)[C@]4(C)CCC3[C@@](C)(C2=O)[C@@H](CC(=O)OC)C1(C)C` (some centres not stated), in that order: -1.17% and 20 AU.
For `CCCCCC/C=C\CCCCCCCc1cccc(O)c1C(=O)O`, in that order: 0.888% and 76 AU.
For `C[N+]1(C)C[C@H](O)C[C@H]1C(=O)[O-]`, in that order: 0.213% and 60 AU.
As to `CC(=O)/C=C\[C@@H]1[C@@]2(C)CCCC(C)(C)C2CC[C@@]1(C)O` (some centres not stated), in experiment [1], the inhibition is 14.1%. Moreover, in experiment [2], the luciferase signal was 348 AU (active).
The like results for `COc1cc(O)c2c(=O)c(O)c(-c3ccc(O)c(O)c3)oc2c1` were, in that order, 4.95% and 144 AU.
For `CC(=O)OC1CC2C(C)(C)C(=O)CCC2(C)C2CCC3(C)C(c4ccoc4)OC(=O)C4OC43C12C` (configuration not stated), in that order: 11.7% and 20 AU.
The like results for `COc1cc(OC)c2c(=O)c(-c3ccccc3)coc2c1` were, in that order, 10.4% and 68 AU.
For the molecule `C=C1C2CCC3(C)C(c4ccoc4)OC(=O)CC13OC1CC(=O)C(C)(C)C(CC(=O)OC)C12C` (configuration not stated), the inhibition in experiment [1] was -8.25%. Besides, the luciferase signal in experiment [2] was 16 AU.
Regarding `C[C@@H]1CC[C@H]2[C@](C)(CO)[C@@H](O)CC[C@]2(C)[C@@]12CC[C@@](CO)(CCO)O2`, the inhibition in experiment [1] was -5.82%. In addition, the luciferase signal in experiment [2] was 48 AU.
`COc1cc(/C=C/CO)ccc1O`: the inhibition in experiment [1] was 17.3%. Moreover, the luciferase signal in experiment [2] was 96 AU.
Turning to `Cc1cc(=O)c2c(O)cc(O)c(C)c2o1`, in experiment [1], the inhibition is 9.08%. The luciferase signal in experiment [2] is 132 AU.
The like results for `O=C(O)c1cc(O)c2c(c1)C(=O)c1cc(O)cc(O)c1C2=O` were, in that order, 6.18% and 76 AU.
For `CO[C@H]1C=C[C@@]23c4cc5c(cc4CN(C[C@@H]2O)[C@H]3C1)OCO5`, in that order: 13.8% and 44 AU.
For the molecule `COC(=O)[C@@H]1OC(=O)C2OC23[C@@]1(C)CCC1[C@]2(C)C(C[C@H](O)[C@]13C)C(C)(C)[C@H](OC(C)=O)C[C@@H]2OC(C)=O` (some centres not stated), the inhibition in experiment [1] was -8.14%. For the same molecule, in experiment [2], the luciferase signal is 24 AU.
`CC1=C[C@@H]2[C@@H](CC1)[C@](C)(O)CC[C@H]2C(C)C`: in experiment [1], the inhibition was 9.65%. Also, the luciferase signal in experiment [2] was 48 AU.
The like results for `CC(=O)NC(Cc1c[nH]c2ccccc12)C(=O)O` (configuration not stated) were, in that order, -6.76% and 64 AU.
